# Results filed as inconclusive are left out. The source made the active and inactive calls. Calls follow the shape of the dose curve; as a rule, active = well fitted cell-killing curve with a large enough effect; inconclusive = small, poorly fitted or top-dose-only effect, or effect the other way; inactive = no such curve, though single readings can be large or run the other way.
# Test: Quantitative High-Throughput drug screen in 47 multiple myeloma cell lines against the NCATS MIPE library collection: SKMM1_PLB cell viability assay (AID 1919863); also: nearly all actives have a fitted effect of over 35% in size; as to viability: series mostly up to about 46 µM
# Conditions: SKMM1 myeloma viability, CellTiter-Glo ATP, 48 h; viability: hits give low values
# Description: PI: Beverly A. Mock Ph.D.
# Laboratory of Cancer Biology and Genetics,
# Center for Cancer Research, National Cancer Institute,
# National Institute of Health, Bethesda, Maryland
# Drug resistance and disease progression are common in multiple myeloma (MM) patients, underscoring the need for new therapeutic combinations. […] We hypothesized that effective combinations would reduce MYC expression and enhance p16 activity. […] These preclinical data identify potentially useful drug combinations for evaluation in drug-resistant MM and reveal potential mechanisms of combined drug sensitivity.
# Described herein is the primary MIPE qHTS used to cherrypick compounds. Validated compounds were then further tested for potential synergistic activiy.
# [1] Peat TJ, Gaikwad SM, Dubois W, Gyabaah-Kessie N, Zhang S, Gorjifard S, Phyo Z, Andres M, Hughitt VK, Simpson RM, Miller MA, Girvin AT, Taylor A, Williams D, D'Antonio N, Zhang Y, Rajagopalan A, Flietner E, Wilson K, Zhang X, Shinn P, Klumpp-Thomas C, McKnight C, Itkin Z, Chen L, Kazandijian D, Zhang J, Michalowski AM, Simmons JK, Keats J, Thomas CJ, Mock BA. Drug combinations identified by high-throughput screening promote cell cycle transition and upregulate Smad pathways in myeloma. Cancer Lett. 2023 Aug 1;568:216284. doi: 10.1016/j.canlet.2023.216284. Epub 2023 Jun 24. PMID: 37356470; PMCID: PMC10408729.
# SEQUENCE No. (e.g., 1, 2, 3, etc.); […] (e.g., Cells, Incubation, Reagent, etc.); VALUE and DESCRIPTION.
# 1; Cells; 5 uL; white, solid bottom 1536-well Greiner assay plate.
# 2; Compounds; 23 nL; Kalypsis pin tool (Wako USA) equipped with a 1536-well pin head to transfer to the assay plates.
# 3; Incubation; 48 hours; 37C incubation.
# 4; Reagent;5uL; CellTiter Glo (Promega).
# 5; Detector; 425V; Luminescence; Viewlux PerkinElmer.
# NOTES (numbers refer to Sequence numbers above)
# 1. The cell-based screening methods employed in this study were like those previously published. Briefly, the corresponding myeloma cell lines were screened in 1,536-well plates with 500 cells, 5-uL per well for inhibition of cell viability (assessed by measuring ATP levels with CellTiterGlo).
# 2. NCATS MIPE 4.0 library of approved and investigational drugs were added using the Kalypsis pin tool. Wells treated with DMSO only for 100% viability and media only for 0% viability were used as controls.
# 3. The assay plates were covered and incubated for 48 hours in a 37C, 5% CO2 incubator with controlled humidity.
# 4. After 48 hours, CellTilter-GloTM luminescent substrate mix (Promega) reagent was added to the assay plate and plates we incubated for 5 min at room temperature.
# 5. Signal was measured as median relative luminescence units on a ViewLux (PerkinElmer) multiplate reader.
# [1] Heske CM, Davis MI, Baumgart JT, Wilson K, Gormally MV, Chen L, Zhang X, Ceribelli M, Duveau DY, Guha R, Ferrer M, Arnaldez FI, Ji J, Tran HL, Zhang Y, Mendoza A, Helman LJ, Thomas CJ. Matrix Screen Identifies Synergistic Combination of PARP Inhibitors and Nicotinamide Phosphoribosyltransferase (NAMPT) Inhibitors in Ewing Sarcoma. Clin Cancer Res. 2017 Dec 1;23(23):7301-7311. doi: 10.1158/1078-0432.CCR-17-1121. Epub 2017 Sep 12. PMID: 28899971; PMCID: PMC6636827.
# Potency is read from the fitted curve at half-maximal effect.
SMILES,Potency,viability
N#CNC(=NCCCCCCOc1ccc(Cl)cc1)Nc1ccncc1,0.0166 µM (active),
N#Cc1c(C2CCNCC2)cc(-c2c(O)cccc2OCC2CC2)nc1N,18.7 µM (active),
Nc1nc(=O)n([C@H]2C[C@H](O)[C@@H](CO)O2)cc1F,,129% (inactive)
CC(C)(O)Cn1c(NC(=O)c2ccc(-c3cn[nH]c3)s2)nc2cc(CN3CCOCC3)ccc21,2.96 µM (active),
COc1cc(C(C)C)c(Oc2cnc(NC(CO)CO)nc2N)cc1I,,122% (inactive)
C=CCNc1c(O)cc2c(O)c1C[C@@H](C)C[C@H](OC)[C@@H](O)[C@@H](C)C=C(C)[C@H](OC(N)=O)[C@@H](OC)C=CC=C(C)C(=O)N2,0.264 µM (active),
CCc1nc(-c2cccc(C)c2)c(-c2ccnc(NC(=O)c3ccccc3)c2)s1,7.43 µM (active),
COC(=O)[C@H](CCCN=C(N)N)NS(=O)(=O)c1ccc(C)cc1,,122% (inactive)
C[C@H]1[C@@H](OC(=O)CCC(=O)O)O[C@@H]2O[C@@]3(C)CC[C@@H]4[C@H](C)CC[C@@H]1[C@@]24OO3,4.69 µM (active),
CS[C@H]1SC[C@@H]2C(=O)N(C)[C@H](C(C)C)C(=O)OC[C@H](NC(=O)c3cnc4ccccc4n3)C(=O)N[C@H](C)C(=O)N(C)[C@@H]1C(=O)N(C)[C@H](C(C)C)C(=O)OC[C@H](NC(=O)c1cnc3ccccc3n1)C(=O)N[C@H](C)C(=O)N2C,0.0093 µM (active),
C[C@](Cc1c[nH]c2ccccc12)(NC(=O)OC1C2CC3CC(C2)CC1C3)C(=O)NC[C@H](NC(=O)CCC(=O)O)c1ccccc1 (stereo not given in full),,114% (inactive)
COc1ccc2c(c1OC)C(=O)OC2[C@H]1c2c(cc3c(c2OC)OCO3)CCN1C (stereo not given in full),0.0235 µM (active),
Cn1cnc2c(F)c(Nc3ccc(Br)cc3F)c(C(=O)NOCCO)cc21,,115% (inactive)
COc1cc([C@@H]2c3cc4c(cc3[C@H](O)[C@H]3COC(=O)[C@@H]23)OCO4)cc(OC)c1OC,0.059 µM (active),
Cc1noc(-c2ccc(CSCCC(=O)O)cc2)c1NC(=O)OC(C)c1ccccc1Cl (stereo not given),,124% (inactive)
CC(=O)N1CCN(c2ccc(OCc3nn(C)c(C)c3-c3cccc4c(CCCOc5cccc6ccccc56)c(C(=O)O)n(Cc5cccnc5)c34)cc2)CC1,20.9 µM (active),
O=C(O)C[C@H](O)C[C@H](O)C=Cc1c(C2CC2)nc2ccccc2c1-c1ccc(F)cc1,11.8 µM (active),
N#Cc1ccc(COC[C@H]2O[C@@H](n3c(NCc4ccc(Cl)c(Cl)c4)nc4c(N)ncnc43)[C@@H](O)[C@@H]2O)cc1,2.96 µM (active),
CN[C@H]1[C@@H](O)[C@@H]2O[C@@H]3O[C@H](C)CC(=O)[C@]3(O)O[C@@H]2[C@@H](NC)[C@H]1O,10.5 µM (active),
COc1cc([C@@H]2c3cc4c(cc3[C@@H](O[C@@H]3O[C@@H]5CO[C@@H](c6cccs6)O[C@@H]5[C@H](O)[C@@H]3O)[C@H]3COC(=O)[C@H]23)OCO4)cc(OC)c1O,5.26 µM (active),

SMILES,Potency,viability
CCCCCCCCCCCC(CC1OC(=O)C1CCCCCC)OC(=O)C(CC(C)C)NC=O (stereo not given),16.6 µM (active),
Cc1nc(NC(=O)N2CCC[C@@H]2C(N)=O)sc1-c1ccnc(C(C)(C)C(F)(F)F)c1,6.62 µM (active),
COc1cc(OC)c(C=CS(=O)(=O)Cc2ccc(OC)c(NCC(=O)O)c2)c(OC)c1,0.235 µM (active),
CCCCCCCCc1ccc(CCC(N)(CO)CO)cc1,23.5 µM (active),
CC(N[C@H]1CCCC[C@H]1NC(=O)c1ccc(Cl)cc1)c1cccc2ccccc12 (stereo not given in full),,94.8% (inactive)
C[C@H](NCc1ccc2c(c1)nc(NC(=O)c1ccc(-c3cn[nH]c3)s1)n2CCc1ccccc1)C(C)(C)C,2.96 µM (active),
COc1ccc(Nc2cc(-c3cnc(N)nc3)nc(N3CCOCC3)n2)cn1,0.235 µM (active),
CCN(CC)Cc1ccc2cc(COC(=O)Nc3ccc(C(=O)NO)cc3)ccc2c1,0.935 µM (active),
C[C@H](O)[C@@H]1C(=O)N2C(C(=O)O)=C(S[C@@H]3CN[C@H](CNS(N)(=O)=O)C3)[C@@H](C)[C@@H]12,,105% (inactive)
CN(C)CCN1C(=O)c2cccc3cc(N)cc(c23)C1=O,18.7 µM (active),
O=C(NNC(=O)c1ccc(CNS(=O)(=O)c2ccc(F)c(Cl)c2)cc1)c1ccccc1,,126% (inactive)
O=C(Nc1ccc(Oc2ccnc3[nH]ccc23)c(F)c1)c1cccn(-c2ccc(F)cc2)c1=O,18.7 µM (active),
CCOC(=O)N1CCN([N+]([O-])=NOc2ccc([N+](=O)[O-])cc2[N+](=O)[O-])CC1,6.62 µM (active),
C=CC(=O)Nc1cccc(Nc2nc(NC3CCC(N(C)C)CC3)nc3c2ncn3C(C)C)c1 (stereo not given),0.935 µM (active),
Cc1ccc2nc(NCCN)c3ncc(C)n3c2c1,4.69 µM (active),
CC(C)(C)[C@H](NC(=O)c1ccc(N)c(Cl)c1)C(=O)N1CCC[C@@H]1C(=O)N[C@H](C#N)CC(=O)O,,125% (inactive)
O=c1ccn([C@@H]2O[C@H](CO)[C@H](O)[C@@H]2F)c(=O)[nH]1,,118% (inactive)
COc1cccc2c1C(=O)c1c(O)c3c(c(O)c1C2=O)C[C@@](O)(C(=O)CO)C[C@@H]3O[C@H]1C[C@H](N)[C@@H](O)[C@H](C)O1,0.935 µM (active),
COc1ccc(C(C)=O)c(O)c1,,112% (inactive)
O=C(O)CCCCCC(=O)NN=C1CCCC1,,119% (inactive)

# — PubChem BioAssay (NCATS)
